PubChem BioAssay (NCATS)
Records with an inconclusive call do not appear. Active and inactive are the calls of the source. Unless noted, calls follow the shape of the dose curve; as a rule, active = well fitted curve in the direction sought with a large enough effect; inconclusive = small, poorly fitted or top-dose-only effect, or another doubt; inactive = no such curve, though single readings can be large; an effect the other way counts as inactive or inconclusive.

Columns and labels:
[1] = qHTS for differential inhibitors of proliferation of Plasmodium falciparum line 3D7 (AID 1876);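 also: parasite growth measured after three days of culture; 0% = vehicle wells and -100% = reference inhibitor wells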
[2] = qHTS for differential inhibitors of proliferation of Plasmodium falciparum line Dd2 (AID 1882); conditions: Potency: Plasmodium falciparum Dd2 proliferation inhibition;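 also: series mostly up to about 29 µM; plate controls were DMSO vehicle for no effect and 0.29 µM artemisinin for full effect; nearly all actives have a fitted effect of over 65% in size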
Outline: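 SYBR Green DNA fluorescence (ex 485, em 535 nm) after overnight lysis quantifies parasite growth; compound exposure lasted 72 h at 37 C on infected red cells at 2.5% hematocrit, 0.3% parasitemia (final). Artemisinin 0.29 uM and vehicle wells define normalization.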

[3] = qHTS for differential inhibitors of proliferation of Plasmodium falciparum line W2 (AID 1883); conditions: Potency: Plasmodium falciparum W2 proliferation inhibition;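 also: potency is read from the fitted curve at half-maximal effect; parasites grown with compound for 72 h before lysis and staining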
[4] = target: Ferritin light chain (Equus caballus) (UniProt P02791); assay: qHTS Validation Assay for Identification of Novel General Anesthetics (AID 2323); also: series mostly up to about 77 µM; % is scaled to controls: 0 for no effect and ±100 for the full control effect
Chain of Ferritin light chain (Equus caballus) (P02791 2-175 limits assumed): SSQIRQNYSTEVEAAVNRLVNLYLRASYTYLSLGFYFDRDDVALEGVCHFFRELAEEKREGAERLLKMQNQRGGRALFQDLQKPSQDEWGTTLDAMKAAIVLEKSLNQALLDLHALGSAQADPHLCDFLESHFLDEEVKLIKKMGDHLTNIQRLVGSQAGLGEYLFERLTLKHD
Outline: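 Competitive displacement of the profluorescent anesthetic 1-AMA (50% saturated, PBS) from 10 uM apoferritin, 10 min, room temperature. Activity is normalized 380/535 nm fluorescence; concentration-response fitted with a four-parameter Hill equation.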

[5] = target: ATP-dependent DNA helicase Q1 (Homo sapiens) (UniProt P46063); assay: qHTS Validation Assay for Inhibitors of RecQ-Like Dna Helicase 1 (RECQ1) (AID 2353);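 also: plate controls were DMSO vehicle for no effect and enzyme-free control for full effect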
Chain of ATP-dependent DNA helicase Q1 (Homo sapiens) (P46063 whole entry, looked up): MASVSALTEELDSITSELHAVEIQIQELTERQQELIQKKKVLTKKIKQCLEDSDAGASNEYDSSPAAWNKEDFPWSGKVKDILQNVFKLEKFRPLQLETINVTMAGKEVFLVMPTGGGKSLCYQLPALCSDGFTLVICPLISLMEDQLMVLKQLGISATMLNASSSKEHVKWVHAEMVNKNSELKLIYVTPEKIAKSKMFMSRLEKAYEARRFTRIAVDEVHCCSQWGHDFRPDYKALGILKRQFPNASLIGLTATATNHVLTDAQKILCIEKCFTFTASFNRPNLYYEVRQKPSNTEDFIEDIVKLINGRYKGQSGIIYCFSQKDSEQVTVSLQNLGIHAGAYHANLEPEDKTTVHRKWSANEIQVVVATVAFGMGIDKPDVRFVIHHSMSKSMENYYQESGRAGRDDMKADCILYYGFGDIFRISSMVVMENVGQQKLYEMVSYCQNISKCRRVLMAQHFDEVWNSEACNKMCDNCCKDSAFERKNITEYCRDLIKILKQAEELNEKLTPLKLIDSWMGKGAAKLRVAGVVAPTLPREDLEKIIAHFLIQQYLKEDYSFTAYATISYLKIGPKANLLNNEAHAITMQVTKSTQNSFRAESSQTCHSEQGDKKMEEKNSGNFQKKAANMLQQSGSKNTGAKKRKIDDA
Outline: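 RECQ1T1 50 nM; forked duplex (20 bp + 30-nt ss tails) 200 nM, ATP 2 mM final; pH 8.0, 2 mM MgCl2, 2.5 ug/ml poly(dI-dC); 15 min compound preincubation; discontinuous kinetic read over 2 h at RT.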

[6] = target: RecQ-like DNA helicase BLM (Homo sapiens) (UniProt P54132); assay: qHTS Validation Assay for Inhibitors of Bloom's syndrome helicase (BLM) (AID 2364);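 also: plate controls were DMSO vehicle for no effect and enzyme-free control for full effect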
Chain of RecQ-like DNA helicase BLM (Homo sapiens) (P54132 whole entry, looked up): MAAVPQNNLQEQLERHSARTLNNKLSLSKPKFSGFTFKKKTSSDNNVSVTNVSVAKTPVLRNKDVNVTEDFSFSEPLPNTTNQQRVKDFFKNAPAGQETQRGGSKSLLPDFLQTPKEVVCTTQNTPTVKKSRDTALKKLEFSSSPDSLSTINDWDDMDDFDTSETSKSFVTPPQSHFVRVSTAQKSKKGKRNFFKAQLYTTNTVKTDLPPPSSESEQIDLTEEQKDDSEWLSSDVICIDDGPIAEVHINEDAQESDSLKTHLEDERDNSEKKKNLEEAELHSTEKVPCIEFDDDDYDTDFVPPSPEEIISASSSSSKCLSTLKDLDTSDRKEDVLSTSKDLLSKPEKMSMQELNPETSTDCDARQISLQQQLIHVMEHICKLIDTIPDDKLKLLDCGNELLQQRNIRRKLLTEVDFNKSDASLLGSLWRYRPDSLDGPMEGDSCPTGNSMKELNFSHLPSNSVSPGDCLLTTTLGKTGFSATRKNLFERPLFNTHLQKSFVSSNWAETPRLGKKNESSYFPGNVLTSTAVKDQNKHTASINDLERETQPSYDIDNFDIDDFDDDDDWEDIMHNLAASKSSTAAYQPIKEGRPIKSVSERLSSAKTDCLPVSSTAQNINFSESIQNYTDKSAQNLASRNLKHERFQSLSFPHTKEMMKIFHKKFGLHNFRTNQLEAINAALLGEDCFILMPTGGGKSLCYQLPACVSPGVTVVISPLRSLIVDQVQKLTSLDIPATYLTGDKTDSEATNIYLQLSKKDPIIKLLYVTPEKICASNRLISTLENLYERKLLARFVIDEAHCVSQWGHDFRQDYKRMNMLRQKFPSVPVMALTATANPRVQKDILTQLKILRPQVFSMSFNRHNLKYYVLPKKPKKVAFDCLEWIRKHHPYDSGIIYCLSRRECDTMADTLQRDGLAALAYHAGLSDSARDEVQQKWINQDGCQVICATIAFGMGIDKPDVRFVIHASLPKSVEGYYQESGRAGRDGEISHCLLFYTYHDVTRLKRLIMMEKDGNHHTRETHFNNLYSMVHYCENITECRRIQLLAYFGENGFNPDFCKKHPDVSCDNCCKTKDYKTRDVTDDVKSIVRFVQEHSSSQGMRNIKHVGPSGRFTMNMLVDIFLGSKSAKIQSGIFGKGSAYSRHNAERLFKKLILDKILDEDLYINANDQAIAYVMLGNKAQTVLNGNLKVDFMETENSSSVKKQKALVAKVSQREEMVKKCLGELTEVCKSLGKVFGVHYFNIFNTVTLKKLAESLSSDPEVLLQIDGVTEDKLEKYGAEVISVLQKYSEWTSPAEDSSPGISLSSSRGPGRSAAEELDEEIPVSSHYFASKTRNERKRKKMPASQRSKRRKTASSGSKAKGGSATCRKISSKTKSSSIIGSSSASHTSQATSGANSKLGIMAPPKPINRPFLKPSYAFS
Outline: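 Forked 20-bp duplex substrate (200 nM, TAMRA/BHQ-2) plus 2 mM ATP added after 15 min compound preincubation with 50 nM enzyme, pH 8.0, poly(dI-dC) 2.5 ug/ml. Strand separation followed by fluorescence (525/598 nm) over 2 h, normalized to enzyme-free and DMSO controls.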

[7] = Validation screen for inhibitors of Lassa infection (AID 463096; calls by dose curve; also: % is scaled to controls: 0 for no effect and ±100 for the full control effect)
[8] = Validation screen for small molecules that induce DNA re-replication in MCF 10A normal breast cells (AID 463097); also: 0% is about no effect; nearly all actives have a fitted effect of over 60% in size
Outline: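 Read-out is Hoechst total nuclear intensity by fluorescence scanning imager, flagging increased high-DNA-content nuclei. Compounds were incubated with MCF 10A cells for 48 hr (37 C, 5% CO2) before 40 min staining.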

[9] = target: Transient receptor potential cation channel subfamily V member 1 (Homo sapiens) (UniProt Q8NER1); assay: HTS Assay for Compounds that Act as Enhancers of the Vanilloid Receptor 1 (AID 488979); also: 0% is about no effect
Chain of Transient receptor potential cation channel subfamily V member 1 (Homo sapiens) (Q8NER1 whole entry, looked up): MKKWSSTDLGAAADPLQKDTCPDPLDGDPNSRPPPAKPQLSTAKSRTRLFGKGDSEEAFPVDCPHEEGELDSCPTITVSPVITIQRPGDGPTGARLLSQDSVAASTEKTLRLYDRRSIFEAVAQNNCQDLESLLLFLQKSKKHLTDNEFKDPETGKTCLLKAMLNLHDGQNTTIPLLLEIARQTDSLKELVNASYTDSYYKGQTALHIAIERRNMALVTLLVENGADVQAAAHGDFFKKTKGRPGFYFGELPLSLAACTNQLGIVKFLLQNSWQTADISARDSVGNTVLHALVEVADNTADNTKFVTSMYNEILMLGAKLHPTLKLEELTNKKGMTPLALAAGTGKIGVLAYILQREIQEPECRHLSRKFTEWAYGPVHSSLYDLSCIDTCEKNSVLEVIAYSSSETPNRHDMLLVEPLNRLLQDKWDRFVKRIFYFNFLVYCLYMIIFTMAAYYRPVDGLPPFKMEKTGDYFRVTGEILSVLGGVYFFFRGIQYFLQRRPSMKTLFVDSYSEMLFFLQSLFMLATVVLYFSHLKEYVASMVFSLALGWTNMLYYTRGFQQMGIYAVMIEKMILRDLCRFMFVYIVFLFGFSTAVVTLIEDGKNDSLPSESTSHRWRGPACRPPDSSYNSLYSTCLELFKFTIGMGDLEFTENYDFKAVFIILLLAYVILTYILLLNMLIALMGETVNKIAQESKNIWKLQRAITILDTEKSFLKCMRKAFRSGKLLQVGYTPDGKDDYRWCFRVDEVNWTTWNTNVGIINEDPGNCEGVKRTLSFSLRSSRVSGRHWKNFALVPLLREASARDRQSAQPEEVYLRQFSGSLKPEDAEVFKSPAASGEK
Outline: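 Calcium influx kinetics via Fluo-8 (480/520 nm) in TRPV1-expressing cells, 2000/well cultured overnight at 35.5C. Compound-alone read 3 min (agonist phase), followed by EC20 capsaicin challenge for 2 min (enhancer phase).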

[10] = target: Thyrotropin receptor (Homo sapiens) (UniProt P16473); assay: qHTS Assay for Antagonists of the Thyroid Stimulating Hormone Receptor (AID 488980); also: series mostly up to about 58 µM; 0% is about no effect
Outline: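 Inhibition of cAMP raised by EC80 TSH (4 nM final) was read by HTRF, with lysate cAMP competing against cAMP-d2 for cryptate antibody after 30 min at room temperature. The cells were transfected HEK293 held in phosphodiesterase inhibitor RO 20-1724 at 70 uM.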

[11] = target: Thyrotropin-releasing hormone receptor (Homo sapiens) (UniProt P34981); assay: qHTS for Small Molecule Agonists and Allosteric Enhancers of Human TRH Receptor: Validation Screen for Agonists (AID 493127;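 active = calcium activation more than 3 SD above the typical response in the agonist read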;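 also: intracellular calcium rise by fluo-8 fluorescence before TRH EC20 addition; 0% is about no effect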); conditions: TRH receptor agonist cell assay; at 2 µM; stronger effect = higher value
Chain of Thyrotropin-releasing hormone receptor (Homo sapiens) (P34981 whole entry, looked up): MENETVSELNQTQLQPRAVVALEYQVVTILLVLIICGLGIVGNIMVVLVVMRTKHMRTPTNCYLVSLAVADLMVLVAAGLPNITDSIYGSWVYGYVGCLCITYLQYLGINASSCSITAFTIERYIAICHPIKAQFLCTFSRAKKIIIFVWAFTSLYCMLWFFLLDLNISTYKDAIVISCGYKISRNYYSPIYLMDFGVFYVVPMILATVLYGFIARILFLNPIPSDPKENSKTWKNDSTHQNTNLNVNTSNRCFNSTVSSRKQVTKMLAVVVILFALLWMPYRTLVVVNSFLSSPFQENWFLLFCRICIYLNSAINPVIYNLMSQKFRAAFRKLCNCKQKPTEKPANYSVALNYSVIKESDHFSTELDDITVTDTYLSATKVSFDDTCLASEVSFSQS
Outline: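 Compound-evoked intracellular calcium release in fluo-8-loaded TRHR cells, read kinetically on FDSS (Ex 480/Em 530, 1 s/cycle) after 23 nL pintool transfer. Agonist phase preceded 10 nM TRH EC20 addition.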

[12] = target: Galactokinase (Homo sapiens) (UniProt P51570); assay: qHTS Validation Assay for Inhibitors of Human Galactokinase (GALK) (AID 493189); also: 0% is about no effect
Chain of Galactokinase (Homo sapiens) (P51570 whole entry, looked up): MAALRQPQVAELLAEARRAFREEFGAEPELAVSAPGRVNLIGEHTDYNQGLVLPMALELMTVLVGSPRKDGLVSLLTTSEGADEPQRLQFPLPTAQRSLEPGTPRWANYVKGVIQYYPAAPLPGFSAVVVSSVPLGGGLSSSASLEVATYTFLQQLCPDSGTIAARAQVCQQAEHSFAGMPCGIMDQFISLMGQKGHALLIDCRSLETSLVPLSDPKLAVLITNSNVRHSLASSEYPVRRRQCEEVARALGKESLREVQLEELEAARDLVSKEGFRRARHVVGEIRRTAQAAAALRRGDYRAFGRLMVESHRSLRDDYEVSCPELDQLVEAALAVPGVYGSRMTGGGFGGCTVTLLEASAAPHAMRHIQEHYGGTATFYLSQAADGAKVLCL
Outline: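 Inhibition was measured as remaining ATP, detected by luciferase luminescence after a 1 h room-temperature reaction. Final conditions: 5 nM GALK, 100 uM galactose, 35 uM ATP, pH 8.0 HEPES buffer.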

[13] = target: Voltage-gated inwardly rectifying potassium channel KCNH2 (Homo sapiens) (UniProt Q12809); assay: qHTS Assay for Small Molecule Inhibitors of the Human hERG Channel Activity (AID 588834);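 also: top concentration of the series differs between compounds; % is scaled to controls: 0 for no effect and ±100 for the full control effect; lower thallium flux fluorescence means stronger hERG block; nearly all actives have a fitted effect of over 50% in size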
Chain of Voltage-gated inwardly rectifying potassium channel KCNH2 (Homo sapiens) (Q12809 whole entry, looked up): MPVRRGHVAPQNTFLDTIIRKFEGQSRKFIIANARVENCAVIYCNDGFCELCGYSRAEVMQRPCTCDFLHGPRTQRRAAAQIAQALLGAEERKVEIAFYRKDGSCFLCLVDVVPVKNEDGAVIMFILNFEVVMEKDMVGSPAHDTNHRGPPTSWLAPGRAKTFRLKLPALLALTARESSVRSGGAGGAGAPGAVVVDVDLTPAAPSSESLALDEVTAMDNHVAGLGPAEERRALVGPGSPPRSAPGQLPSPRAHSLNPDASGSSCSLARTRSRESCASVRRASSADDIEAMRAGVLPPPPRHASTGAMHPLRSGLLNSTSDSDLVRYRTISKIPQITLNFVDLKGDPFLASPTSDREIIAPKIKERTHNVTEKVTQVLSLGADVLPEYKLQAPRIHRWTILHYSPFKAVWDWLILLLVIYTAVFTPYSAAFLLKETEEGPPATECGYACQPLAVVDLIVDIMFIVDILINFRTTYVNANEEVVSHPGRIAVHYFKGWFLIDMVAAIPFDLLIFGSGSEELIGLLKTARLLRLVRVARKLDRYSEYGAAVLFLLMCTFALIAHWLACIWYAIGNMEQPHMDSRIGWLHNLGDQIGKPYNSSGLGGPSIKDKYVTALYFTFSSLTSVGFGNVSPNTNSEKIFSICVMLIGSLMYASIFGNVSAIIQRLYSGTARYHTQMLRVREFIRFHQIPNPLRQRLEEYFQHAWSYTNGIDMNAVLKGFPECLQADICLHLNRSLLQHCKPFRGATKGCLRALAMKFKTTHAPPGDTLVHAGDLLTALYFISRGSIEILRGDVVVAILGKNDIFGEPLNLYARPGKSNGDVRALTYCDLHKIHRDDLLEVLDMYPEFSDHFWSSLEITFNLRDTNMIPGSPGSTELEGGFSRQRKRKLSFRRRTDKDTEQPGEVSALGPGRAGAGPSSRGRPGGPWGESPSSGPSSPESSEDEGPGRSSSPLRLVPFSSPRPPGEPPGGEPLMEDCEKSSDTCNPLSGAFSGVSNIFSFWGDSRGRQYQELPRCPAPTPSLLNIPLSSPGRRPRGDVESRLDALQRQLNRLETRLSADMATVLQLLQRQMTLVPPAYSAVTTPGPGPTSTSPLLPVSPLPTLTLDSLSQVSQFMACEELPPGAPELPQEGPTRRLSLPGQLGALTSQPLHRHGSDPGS
Outline: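 hERG block measured as reduced thallium-dye (FluxOR) fluorescence after stimulation buffer addition, read over 2 min. Cells were hERG-BacMam-transduced U2OS exposed to compound ~10 min […]; concentration-response fitted with Hill equation for AC50.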

Furin (Homo sapiens) = Furin (Homo sapiens) (UniProt P09958); assay: Furin counterscreen qHTS for Zika virus inhibitors (AID 1347149); also: potency is read from the fitted curve at half-maximal effect; nearly all actives have a fitted effect of over 70% in size
Outline: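 Counterscreen measures cleavage of 2 microM BOC-RVRR-AMC, below its ~15 microM Km, by 5 nM full-length human furin at pH 7.0 after a 15-min compound preincubation. Inhibition derives from the 15-min fluorescence increase at 37C.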

[14] = test system: Zika virus NS2B-NS3 protease (linked construct); assay: Confirmatory screen NINDS AMC qHTS for Zika virus inhibitors (AID 1347152); also: potency is read from the fitted curve at half-maximal effect; nearly all actives have a fitted effect of over 70% in size
Outline: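 IC50s from 4-parameter Hill fits of percent inhibition, based on AMC fluorescence gain (340/450 nm) over 15 min with 10 microM Bz-Nle-KRR-AMC. Enzyme: 1 nM linked NS2B-NS3 in Tris-HCl pH 8.0; 15-min compound preincubation.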

[15] = test system: Zika virus NS2B-NS3 protease (unlinked complex); assay: Confirmatory screen GU AMC qHTS for Zika virus inhibitors (AID 1347153);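 also: enzyme at 25 nM with substrate at 10 µM below its Km of 18.3 µM; potency is read from the fitted curve at half-maximal effect; nearly all actives have a fitted effect of over 70% in size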
Outline: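 Compounds were preincubated 15 min at room temperature with 25 nM noncovalent NS2B-NS3 protease at pH 8.0; AMC substrate added at 10 microM and 15-min fluorescence gain (340/450 nm) converted to percent inhibition, fitted 4-parameter.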

[16] = test system: Zika virus NS2B-NS3 protease; assay: Primary screen GU AMC qHTS for Zika virus inhibitors (AID 1347154); also: potency is read from the fitted curve at half-maximal effect; nearly all actives have a fitted effect of over 70% in size
Outline: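 Fluorogenic AMC-substrate cleavage by noncovalent NS2B-NS3 protease complex (25 nM, pH 8.0 Tris buffer with Tween 20) followed for 15 minutes at room temperature (~20% conversion). Percent inhibition from ex340/em450 signal change, fitted by 4-parameter Hill equation.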

[17] = Vero cells viability qHTS for Zika virus inhibitors (AID 1347167); also: % is scaled to controls: 0 for no effect and ±100 for the full control effect
Outline: (§1)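 Luminescent ATP readout (CellTiter Glo) after 30 min at 37 degrees C gives viability; cells in DMEM + 4% FBS were treated 24 to 48 hours with compound, following overnight attachment.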

[18] = HepG2 cells viability qHTS for Zika virus inhibitors (AID 1347168); also: % is scaled to controls: 0 for no effect and ±100 for the full control effect
Outline: as §1

[19] = Tertiary RLuc qRT-PCR qHTS assay for Zika virus inhibitors (AID 1347169); also: top concentration of the series differs between compounds; % is scaled to controls: 0 for no effect and ±100 for the full control effect; nearly all actives have a fitted effect of over 55% in size
Outline: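 Orthogonal cell-based readout: luminescence measured 1-1.5 hrs after adding live-cell Renilla substrate to Vero cells that had been infected with ZIKV-RLuc (MOI 1-2) post-compound, incubated 48-72 hrs at 37 degrees C.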

[20] = Primary qHTS for small molecule stabilizers of the endoplasmic reticulum resident proteome: Secreted ER Calcium Modulated Protein (SERCaMP) assay (AID 1508630); also: % is scaled to controls: 0 for no effect and ±100 for the full control effect
Outline: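 The SH-SY5Y reporter protocol was run at 3 concentrations up to 38.3 uM (primary) or 11 concentrations (follow-up): 16 h compound, 100 nM thapsigargin for 4 h, then extracellular luciferase luminescence.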

COC(=O)c1cc2c(cn1)[nH]c1ccccc12
active: Potency [3] 12.6 µM | Potency (Furin (Homo sapiens)) 24.1 µM | Potency [14] 24.1 µM | Potency [15] 24.1 µM | Potency [16] 23.8 µM
inactive: Potency [1] | Potency [2] | outcome [4] | Potency [5] | Potency [6] | Potency [7] | Potency [8] | outcome [9] | outcome [10] | activation [11] 1.44% | outcome [12] | Potency [13] | Potency [17] | Potency [18] | Potency [19] | Potency [20]
